Test [1] has as its target Cellular tumor antigen p53 (Homo sapiens) (UniProt P04637). In words: TOX21_p53_BLA_p3_ratio: Tox21 HCT-116 p53 Agonism Beta-lactamase Assay, Ratio, Phase 3 (AID 2283596). The essentials:
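Cells were seeded at 4000/well, rested 5 h at 37C, then dosed with DMSO compound solutions (217-fold dilution) for 16 h. CCF4-AM substrate was loaded for 2 h at room temperature, and the 460/530 nm emission ratio was fitted for gain of signal versus DMSO.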

The target is the same in test [2]. The experiment in a line: TOX21_p53_BLA_p5_ratio: Tox21 HCT-116 p53 Agonism Beta-lactamase Assay, Ratio, Phase 5 (AID 2283599). The essentials: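 HCT-116 cells carrying a p53-inducible beta-lactamase reporter were seeded at 4000 cells/well and dosed after 5 h with compound in DMSO (217-fold dilution). After 16 h at 37C, CCF4-AM substrate was added for 2 h, and the 460/530 nm emission ratio was scored as gain-of-signal versus DMSO.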

Test [3] can be described thus: TOX21_p53_BLA_p5_viability: Viability Assessment in the Tox21 HCT-116 p53 Agonism Beta-lactamase Assay, Phase 5 (AID 2283600). The essentials: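 Workflow: seed 4000 cells per well, wait 5 h, add compounds (DMSO, 217-fold dilution), incubate 16 h, load CCF4-AM 2 h, add CellTiter-Glo, read luminescence after 30 min.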
Test [4] concerns the target Cellular tumor antigen p53 (Homo sapiens) (UniProt P04637). In words: TOX21_p53_BLA_p4_ratio: Tox21 HCT-116 p53 Agonism Beta-lactamase Assay, Ratio, Phase 4 (AID 2283601). The essentials:
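HCT116 cells carrying an inducible beta-lactamase reporter were plated at 4000 cells/well, rested 5 h, then exposed to compounds in DMSO (217-fold dilution) for 16 h at 37C. CCF4-AM substrate was loaded 2 h at room temperature; 460/530 nm emission ratio scored gain-of-signal versus DMSO.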

The nature of test [5]: TOX21_p53_BLA_p4_viability: Viability Assessment in the Tox21 HCT-116 p53 Agonism Beta-lactamase Assay, Phase 4 (AID 2283597).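 Also: hits lower the luminescence signal meaning cytotoxicity.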 The essentials: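 Readout: ATP luminescence (CellTiter-Glo), measured 30 min after reagent addition at RT. The reagent followed a 2 h CCF4-AM incubation, and the cells had been exposed to compound for 16 h at 37C.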
Test [6] in a line: Tanguay_ZF_120hpf_MORT_legacy: (Legacy) Oregon State University Tanguay Lab 120 Hour Post-fertilization zebrafish Assay for Mortality (AID 2283633). The essentials:
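5D WT zebrafish, chorion removed 4 hpf; 1 embryo/well from 6 hpf; static exposure to 120 hpf, 28C, dark, sealed. Final DMSO 0.64%. Readout: binary mortality, brightfield, 24 + 120 hpf; DMSO as negative control.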

The nature of test [7]: Tanguay_ZF_120hpf_YSE_legacy: (Legacy) Oregon State University Tanguay Lab 120 Hour Post-fertilization zebrafish Assay for Yolk Sac Edema (AID 2283634). The essentials:
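Dechorionate (pronase, 4 hpf) → place one 6 hpf embryo per well → static compound exposure, sealed and foil-covered, 28C, to 120 hpf → record yolk sac edema as present or absent. Final DMSO 0.64%.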

Test [8] in a line: Tanguay_ZF_120hpf_AXIS_legacy: (Legacy) Oregon State University Tanguay Lab 120 Hour Post-fertilization zebrafish Assay for Body Axis Malformation (AID 2283635). The essentials: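 Chorion is removed with pronase at 4 hpf, then single 6 hpf embryos are dosed (final DMSO 0.64%) and held statically at 28C in sealed, foil-covered plates. At 120 hpf body axis malformation is recorded as present or absent.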

A short description of test [9]: Tanguay_ZF_120hpf_SNOU_legacy: (Legacy) Oregon State University Tanguay Lab 120 Hour Post-fertilization zebrafish Assay for Snout Malformation (AID 2283637). The essentials:
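Dechorionated zebrafish, individually housed from 6 hpf in covered, sealed wells at 28C with 0.64% DMSO vehicle, were examined at 120 hpf for snout malformation. Responses were binary and analysed positive-direction relative to DMSO.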

Records with an inconclusive call do not appear. The source made the active and inactive calls. The calls were made as follows: active = hit-call score of the fitted dose curve at least 0.9, where 1 is the maximum; inconclusive = response in the unintended direction; inactive = score below 0.9. Peptide text beside a SMILES is read from it.

Chain of Cellular tumor antigen p53 (Homo sapiens) (P04637 whole entry, looked up): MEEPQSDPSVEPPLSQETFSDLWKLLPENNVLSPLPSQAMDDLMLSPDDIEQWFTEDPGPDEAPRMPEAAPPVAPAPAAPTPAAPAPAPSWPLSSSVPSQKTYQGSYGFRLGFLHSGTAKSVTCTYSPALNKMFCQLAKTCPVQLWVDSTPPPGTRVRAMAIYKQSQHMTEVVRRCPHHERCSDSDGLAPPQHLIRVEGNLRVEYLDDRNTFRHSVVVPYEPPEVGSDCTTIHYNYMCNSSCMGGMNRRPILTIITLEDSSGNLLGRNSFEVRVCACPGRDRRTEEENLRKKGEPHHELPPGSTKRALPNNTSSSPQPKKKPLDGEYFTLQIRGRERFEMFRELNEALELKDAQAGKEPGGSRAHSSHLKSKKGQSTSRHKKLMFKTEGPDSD

Take `CC/C=C\CCOC(=O)c1ccccc1O`: the outcome in test [1], in [2], in test [3] and in test [4] was inactive.

Take `c1ccc2c(c1)[nH]c1ccccc12`: the outcome in [1], in test [2], in [3] and in [4] was inactive.

Turning to `CCCCCCCCCCCCC`, the result in test [1], in test [2], in test [3] and in test [4] was inactive.

For `C=CC(=O)OCCCCCCCCCC`, the outcome in test [1], in [2], in test [3] and in [4] was inactive.

Take `CCCCC1C(=O)N(c2ccccc2)N(c2ccccc2)C1=O`: the result in [1], in [2], in test [3] and in test [4] was inactive.

On to `CCCCCCOc1ccc(N)cc1`, for which the outcome in test [1], in test [2], in test [3] and in test [4] was inactive.

Consider `Cc1ccc(S(=O)(=O)N=C=O)cc1`, for which the outcome in test [1], in [2], in [3] and in test [4] was inactive.

`CC(C)=CCl`: the outcome in test [1], in test [5] and in test [4] was inactive.

As for `CCCC1CCCC(=O)O1` (stereo not drawn), the result in [1], in test [2], in [3] and in test [4] was inactive.

With `CCN1CCCC1=O`, the result in test [1], in test [2], in test [3] and in [4] was inactive.

Consider `CC(=O)OC/C=C(/C)CCC=C(C)C`, for which the outcome in test [1], in [2], in test [3] and in test [4] was inactive.

Consider `CC(C)C(=O)OCCOc1ccccc1`, for which the result in [1], in test [2], in test [3] and in test [4] was inactive.

Take `CCc1cccc(C)c1N`: the outcome in test [1], in test [2], in test [3] and in test [4] was inactive.

As to `CCCc1ccc(O)c(OC)c1`, the outcome in test [1], in [2], in [3] and in [4] was inactive.

As to `CC(=O)CC(=O)Nc1ccccc1C`, the result in test [1], in test [2] and in test [3] was inactive.

As to `C=C(C)C(=O)OCCOC(=O)C(=C)C`, the outcome in test [1], in [2], in test [3] and in test [4] was inactive.

`CCCCOC(=O)C(C)CC` (stereo not drawn): the outcome in test [1], in test [2], in test [3] and in test [4] was inactive.

In the case of `CC(C)(C)C1CCC(=O)CC1`, the result in [1], in test [2], in test [3] and in test [4] was inactive.

Take `CC(=O)c1ccccc1O`: the outcome in test [1] and in [2] was inactive.

`CC(=O)CCC=C(C)C`: the outcome in test [1], in [2], in test [3] and in test [4] was inactive.

`CCCCCCCCCCCC(=O)OCC`: the result in test [1], in test [2], in test [3] and in test [4] was inactive.

As to `CC(C)c1cc(C(C)C)cc(C(C)C)c1`, the outcome in test [1], in test [5] and in test [4] was inactive.

In the case of `CC(C)c1cccc(C(C)C)c1N`, the result in [1] and in [2] was inactive.

For `Cc1cccc(C(C)(C)C)c1O`, the result in test [1], in test [2], in test [3] and in test [4] was inactive.

Take `COC(=O)[C@H](Cc1ccccc1)NC(=O)[C@@H](N)CC(=O)O` (H-Asp-Phe-OMe): the result in test [1], in test [2], in test [3] and in test [4] was inactive.

One may read the AC50 as the midpoint of the concentration-response curve, whichever way the signal moves. In the case of `CCCCCCCCCCCCc1ccc(O)cc1`, the AC50 is 49.9 µM (active) in test [1], 52.1 µM (active) in test [2], 24 µM (active) in [3] and 28.3 µM (active) in test [4].

Turning to `CC(=O)c1ccc(S(=O)(=O)NC(=O)NC2CCCCC2)cc1`, the outcome in [1], in [2], in test [3] and in test [4] was inactive.

As to `CCC(C)C(=O)OCCc1ccccc1` (stereo not drawn), the outcome in [1], in [2] and in test [3] was inactive.

Take `CCCCC1CCC(=O)O1` (stereo not drawn): the result in test [1], in test [2], in test [3] and in [4] was inactive.

Regarding `O=C1CCCCCCCCCCCN1`, the result in test [1], in test [2], in test [3] and in [4] was inactive.

Take `CCCCOCC(C)O` (stereo not drawn): the result in [1] and in test [2] was inactive.

For `O=C(O)CCCC(=O)O`, the result in test [1], in test [2], in test [3] and in test [4] was inactive.

With `C=Cc1ccc(OC(C)=O)cc1`, the outcome in test [1] and in [2] was inactive.

For the molecule `N#CC1(N)CCCCC1`, the result in [1], in [2], in test [3] and in test [4] was inactive.

`CC(=O)C(C)C`: the result in [1], in [2], in test [3] and in [4] was inactive.

On to `O=S(=O)(O)c1ccc(Nc2nc(Nc3ccc(C=Cc4ccc(Nc5nc(Nc6ccc(S(=O)(=O)O)cc6)nc(N(CCO)CCO)n5)cc4S(=O)(=O)O)c(S(=O)(=O)O)c3)nc(N(CCO)CCO)n2)cc1`, for which the AC50 in test [1] is 41.3 µM (active); in test [2], 42.6 µM (active); in [4] it was 37.1 µM (active).

For the molecule `CC1(C)[C@@H]2CC[C@@]1(C)C(=O)C2`, the result in test [1], in test [2] and in test [4] was inactive.

Turning to `CC1=CC(C)C(C=O)CC1` (stereo not drawn), the outcome in test [1], in [2] and in test [4] was inactive.

In the case of `O=C(O)c1cc(O)c2ccccc2c1O`, the result in test [1], in [2] and in test [4] was inactive.

`C=CC(=O)OCC(C)OCC(C)OCC(C)OC(=O)C=C` (stereo not drawn): the result in test [1], in test [2] and in [4] was inactive.

As to `Cc1noc(NS(=O)(=O)c2ccc(N)cc2)c1C`, the result in test [1], in test [2] and in test [4] was inactive.

As for `Nc1ncnc2nc[nH]c12`, the result in [1], in test [2] and in test [4] was inactive.

For `OCCCc1ccccc1`, the result in [1], in test [2] and in test [4] was inactive.

Take `CCOC(=O)/C=C\C(=O)OCC`: the outcome in [1], in test [2] and in test [4] was inactive.

Take `COC(C=C(C)CCC=C(C)C)OC`: the outcome in test [1], in test [2] and in [4] was inactive.

On to `Fc1ccc(Br)cc1`, for which the result in test [1], in test [2] and in test [4] was inactive.

`N=C1C=CC(=C(c2ccc(N)cc2)c2ccc(N)cc2)C=C1`: the AC50 in [1] was 60.4 µM (active); in [2], 67.3 µM (active). Moreover, the result in test [4] was inactive.

Consider `Cc1ccc([N+](=O)[O-])cc1N`, for which the outcome in test [1], in [2], in [4], in [6], in test [7] and in test [8] was inactive. In addition, the result in test [9] was inactive.

For the molecule `CC12CCC(CC1)C(C)(C)O2`, the result in test [1], in [2] and in [4] was inactive.

For `CCC(C)(O)CCCC(C)C` (stereo not drawn), the result in test [1], in test [2] and in test [4] was inactive.

Regarding `NC(=O)Nc1ccccc1`, the outcome in test [1], in test [2] and in test [4] was inactive.

With `CCCCCCC=O`, the result in test [1], in [2] and in test [4] was inactive.
